Among the data in PubChem BioAssay AID651725 (National Center for Advancing Translational Sciences (NCATS), 2012) are activity change values, retold here.

Out of some 360,000 compounds screened, about 2,000 (0.56%) were called active. Another 2% or so got no clear call; they are omitted. No stated cut-off is given here; in the data, active means activity change below about -65%; inconclusive means mostly about -30% to -63%; inactive means weaker than that. Shown is part of a subset that was picked to be rich in actives.
On the % scale 0 is the no-effect control and ±100 the full control effect.

Homeobox protein SIX1 (Homo sapiens) + Protein phosphatase EYA2 (Homo sapiens), sequence (O00167 whole entry, looked up): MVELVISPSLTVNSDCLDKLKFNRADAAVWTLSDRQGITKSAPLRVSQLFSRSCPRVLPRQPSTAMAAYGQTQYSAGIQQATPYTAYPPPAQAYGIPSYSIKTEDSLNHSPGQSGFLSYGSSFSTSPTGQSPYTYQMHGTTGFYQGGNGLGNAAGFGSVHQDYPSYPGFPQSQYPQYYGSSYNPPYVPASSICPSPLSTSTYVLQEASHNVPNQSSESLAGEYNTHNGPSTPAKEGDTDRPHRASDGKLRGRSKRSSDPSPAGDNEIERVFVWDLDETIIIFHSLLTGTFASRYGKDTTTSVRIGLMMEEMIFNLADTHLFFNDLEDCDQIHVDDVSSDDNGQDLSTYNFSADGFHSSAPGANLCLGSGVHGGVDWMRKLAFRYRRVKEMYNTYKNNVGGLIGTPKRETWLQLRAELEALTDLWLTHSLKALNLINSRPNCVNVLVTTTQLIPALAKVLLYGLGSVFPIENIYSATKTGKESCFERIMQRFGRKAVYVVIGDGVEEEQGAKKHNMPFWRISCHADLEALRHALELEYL
Homeobox protein SIX1 (Homo sapiens) + Protein phosphatase EYA2 (Homo sapiens), sequence (Q15475 whole entry, looked up): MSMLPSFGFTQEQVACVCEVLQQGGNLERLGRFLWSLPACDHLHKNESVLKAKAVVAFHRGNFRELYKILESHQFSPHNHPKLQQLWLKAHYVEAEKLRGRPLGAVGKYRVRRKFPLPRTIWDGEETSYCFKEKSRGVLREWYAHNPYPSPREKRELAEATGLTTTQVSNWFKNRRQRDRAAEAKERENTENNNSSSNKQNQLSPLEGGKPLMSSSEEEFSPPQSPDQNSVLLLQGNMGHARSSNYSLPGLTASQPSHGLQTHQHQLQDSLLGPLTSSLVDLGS

The assay concerns the target Homeobox protein SIX1 (Homo sapiens) + Protein phosphatase EYA2 (Homo sapiens) (UniProt Q15475+O00167). Briefly: qHTS Assay for Inhibitors of the Six1/Eya2 Interaction. The conditions noted are these: AlphaScreen GST-Six1/His-Eya2 binding, biochemical; active compounds read low. The procedure, abridged: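 Compounds are tested against tagged Six1 and Eya2 proteins bridged by glutathione donor and nickel acceptor beads; after a one-hour incubation at 37 °C without light, AlphaScreen emission is recorded.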
Consider `CC(C)C1Cc2[nH][nH]c(=O)c2C(c2ccc(Cl)cc2)O1` (configuration not stated), for which the activity change was -11.7% (inactive).
Consider `O=C(Nc1ccc(F)cc1)C(CCc1ccccc1)N1CCN(CC(=O)N2CCCC2)CC1` (configuration not stated), for which the activity change was 1.59% (inactive).
Consider `CCOC(=O)[C@]12CCC=C1N(CCC1=CCCCC1)C(=O)[C@H](CC(=O)NCc1ccc(C)o1)C2`, for which the activity change was -7.25% (inactive).
The same measure for `O=[N+]([O-])c1ccccc1S(=O)(=O)Nc1cccc2cccnc12`: -91.7% (active); for `Cc1ccc(C(=O)N2CCN(C3CCCCC3)CC2)s1`: -13.4% (inactive); for `Cc1ccc(/C=C/C(=O)OCC(=O)Nc2cccnc2Cl)cc1`: -0.924% (inactive).
The same measure for `Cc1cccc(C)c1NC(=O)C(c1cccc2ccccc12)n1c(=O)c(-c2ccco2)nc2ccccc21` (configuration not stated): -22.2% (inactive); for `Cc1ccc(S(=O)(=O)N(C)c2ccc(OCC(=O)OCc3ccc(C#N)cc3)cc2)cc1`: 5.43% (inactive); for `O=C(NC1CCCC1)C1c2ccccc2OCC(=O)N1CC(F)(F)F` (configuration not stated): -3% (inactive).
As for `NC(=O)C1CCN(C(=O)COc2cccc3cccnc23)CC1`, the activity change was 8.87% (inactive).
The same measure for `CN1CCN(C(=O)c2ccc(NC(=O)c3ccc(Br)o3)cc2)CC1`: 1.67% (inactive); for `CC1(C(=O)Nc2ccc3c(c2)OCCO3)CSCC(=O)N1CCOc1ccccc1` (configuration not stated): -5.39% (inactive); for `CCOc1cccc(/C=N/N2C(=O)CSC2=S)c1O`: -92.8% (active).
In the case of `O=C(Nc1ccc(Br)cc1)c1cc(S(=O)(=O)Nc2ccccn2)ccc1Cl`, the activity change was -3.31% (inactive).
Consider `CC(C)(C)C(=O)NCCCNc1ccc([N+](=O)[O-])cc1`, for which the activity change was -1.69% (inactive).
Consider `CCC(C(=O)NC(C)(C)C)n1c(-c2ccccc2)nc2ccccc21` (configuration not stated), for which the activity change is 2.19% (inactive).
Take `O=C(C(NS(=O)(=O)c1cccc2nsnc12)c1ccccc1)N1CCN(c2ccccc2)CC1` (configuration not stated): the activity change was -0.046% (inactive).
For `Cc1cccc(C)c1NC(=O)C(c1cccc(F)c1)N1CCN(C)CC1` (configuration not stated), the activity change was 1.36% (inactive).
As to `COc1cc(C=C(OC(C)=O)c2ccc3c(c2)OCO3)cc(OC)c1OC`, the activity change was -21% (inactive).
On to `S=C(NN=Cc1ccccn1)Nc1ccccn1`, for which the activity change was -91.9% (active).
Regarding `CCCCNC(=O)C[C@@H]1C[C@@]2(C(=O)OC)CC(C)(C)CC=C2N(Cc2ccco2)C1=O`, the activity change is -8.69% (inactive).
The same measure for `CCC(C(=O)Nc1c(C)cccc1C)n1c(-c2cc(C)cs2)nc2ccccc21` (configuration not stated): 4.28% (inactive).
As to `CC1CCN(S(=O)(=O)c2nnc(NC(=O)COc3ccccc3F)s2)CC1`, the activity change is 3.54% (inactive).
On to `Cc1c(NC(=O)CSc2nnc(-c3cccnc3)n2N)c(=O)n(-c2ccccc2)n1C`, for which the activity change is 10.2% (inactive).
As for `COc1ccc(S(=O)(=O)N[C@@H]2C=C[C@@H](CC(=O)N3CCc4ccccc4C3)O[C@@H]2CO)cc1`, the activity change is -3.17% (inactive).
`O=C1CCC/C(=N\NC(=O)NC2CCCCC2)C1`: the activity change is 4.54% (inactive).
For `CCNC(=S)N1CCN(c2ncccn2)CC1`, the activity change was 1.47% (inactive).
Turning to `CC1(C(=O)NCc2ccccc2)CSCC(=O)N1CCCN1CCOCC1` (configuration not stated), the activity change was -1.18% (inactive).
As for `O=C(C(=O)N1CCN(c2ccccc2)CC1)c1ccc2c(c1)OCO2`, the activity change is 9.9% (inactive).
With `O=S(=O)(NCCc1ccc(F)cc1)c1cccc2cccnc12`, the activity change is -7.51% (inactive).
With `COc1ccc(N2c3ccccc3CN(Cc3ccccc3)[C@@H](C)[C@H]2Cc2ccc(-c3ccccc3)cc2)cc1`, the activity change was -12.3% (inactive).
For the molecule `Cc1ccc(NC(=O)c2nc[nH]c2C(=O)N[C@@H](CCCCNC(=O)OC(C)(C)C)C(=O)OC(C)(C)C)cc1`, the activity change is -3.47% (inactive).
The same measure for `Cc1ccc(/C=N/NC(=O)CSc2nc3ccccc3o2)cc1`: -87.1% (active).
As for `CCOC(=O)[C@]12CCCC=C1N(CCC1=CCCCC1)C(=O)[C@H](CC(=O)NCCCOC)C2`, the activity change was -3.1% (inactive).
For the molecule `Nc1nnnn1/N=C/c1cc([N+](=O)[O-])ccc1O`, the activity change was -65.9% (active).
The same measure for `Fc1ccccc1Cc1ccc(Cl)nn1`: 4.04% (inactive).
For `Cc1ccc(S(=O)(=O)N2CC3C(=O)C[C@@H](c4ccccc4Cl)N(S(=O)(=O)c4ccc(C)cc4)C3CC2c2ccccc2)cc1` (some centres not stated), the activity change is -4.43% (inactive).
The result for `Nc1nonc1-n1nnc(C(=O)N/N=C/c2ccccc2O)c1CN1CCCC1` reads -91.1% (active); that for `CCN(CC)C(=O)CSc1nc2ccccc2o1`, 6.18% (inactive); that for `Cc1cccc(NC(=O)c2cc(N3C(=O)CCC3=O)ccc2Cl)n1`, 3.08% (inactive).
Turning to `COc1cccc(/C=N\NC(=O)C2=NNC(=O)C2C)c1O` (configuration not stated), the activity change is -90.9% (active).
The result for `CCCC[C@@H]1CN=C(N)N1CCc1cc(C(F)(F)F)cc(C(F)(F)F)c1` reads 16.6% (inactive); that for `CC1CN(C(=O)c2cccc(NS(=O)(=O)c3ccc(Br)cc3)c2)CC(C)O1` (configuration not stated), -2.46% (inactive); that for `Cn1c(CC(=O)Nc2ccccc2)nnc1SCC(=O)c1ccccc1`, 3.83% (inactive).
With `OCCC#Cc1ccc(N2C(c3ccsc3)=Cc3ccc(F)cc3C2c2c[nH]c3ccccc23)cc1` (configuration not stated), the activity change was -7.53% (inactive).
In the case of `CNc1[nH]ncc1[N+](=O)[O-]`, the activity change was -66.5% (active).
Take `S=c1nc2ccccc2c2nc(-c3cccnc3)[nH]n12`: the activity change is -8.27% (inactive).
Regarding `CC1CCCCC1NC(=O)COc1ccc(C#N)cc1` (configuration not stated), the activity change was -10.9% (inactive).
Consider `COc1cccc(CNC(=O)C2CCN(S(=O)(=O)c3cccc4cccnc34)CC2)c1`, for which the activity change was -4.19% (inactive).
With `Cn1c(N)c(C(=O)COC(=O)c2cnc(Cl)c(Cl)c2)c(=O)n(C)c1=O`, the activity change is -92.3% (active).
As for `CCCCCNC(=O)C(c1ccc(OC)cc1)n1c(=O)c(-c2ccccc2)nc2ccccc21` (configuration not stated), the activity change is 5.06% (inactive).
For the molecule `CCOC(=O)N1CCN(C(c2cccnc2)c2ccc3cccnc3c2O)CC1` (configuration not stated), the activity change is -88.9% (active).
`COc1ccc(NC(=O)C/C(C)=N/NC(=O)c2cnccn2)cc1Cl`: the activity change was -8.49% (inactive).
The result for `CCOc1cc(N2CCOCC2)c(OCC)cc1NC(=O)COC(=O)[C@H](Cc1c[nH]c2ccccc12)NC(C)=O` reads 0.0588% (inactive).
On to `Cc1cccc(-n2cnc(C(=O)Nc3cccnc3)c2)n1`, for which the activity change was 26.5% (inactive).
The same measure for `O=C1c2ccccc2C(=O)N1CCCc1nc(-c2ccccc2)no1`: 1.31% (inactive).
Turning to `C=C(C)CNC(=S)N/N=C/c1ccccc1OCC(=O)O`, the activity change was 0.44% (inactive).
As to `CCn1c(/C=N/NC(=O)c2ccc(OC)cc2)nc2ccccc21`, the activity change is -12.5% (inactive).
As for `C[C@H]1CN([C@@H](C)CO)C(=O)CCCn2nncc2CO[C@@H]1CN(C)Cc1ccc(Oc2ccccc2)cc1`, the activity change was 13.9% (inactive).
The result for `COc1ccc(C(O)C(O)(C(=O)OC(C)C)c2ccc(C)cc2)cc1` (configuration not stated) reads 10.6% (inactive); that for `O=C(CSc1nc2ccccc2o1)N1CCN(c2ccccc2)CC1`, 0.782% (inactive); that for `CCOC(=O)c1nc(Nc2ccc(C(=O)OC)cc2)c2ccccc2n1`, -84.8% (active).
The same measure for `O=C(NC1CCCCC1)C(c1cc2ccccc2o1)n1c(=O)c(-c2ccco2)nc2ccccc21` (configuration not stated): 6.65% (inactive); for `CCC(CC)C(C(=O)NC1CCCC1)N1CCN(c2cc(C)nc3ccccc23)CC1` (configuration not stated): 0.151% (inactive); for `CC(C)Sc1ncnc2c1cnn2-c1ccccc1`: 16.7% (inactive).
On to `O=S(=O)(NCCOc1cccc2cccnc12)c1ccc(F)cc1`, for which the activity change is 6.83% (inactive).
`O=C(CSc1cccc2cccnc12)N/N=C/c1cccnc1`: the activity change is -80.7% (active).
Turning to `CCN(CC)CCn1c(/N=C/c2cc(Br)ccc2O)nc2ccccc21`, the activity change is 4.55% (inactive).
As to `COc1ccc(Cc2nnc(SC)[nH]c2=O)cc1`, the activity change was 0.132% (inactive).
As for `O=C(N/N=C/c1cccc(OC(=O)c2ccc([N+](=O)[O-])cc2)c1)c1cccnc1`, the activity change is -3.98% (inactive).
Take `CC(C)CCNC(=O)C(C)N(C(=O)Cn1nnc(-c2ccc(F)cc2)n1)C1CCCC1` (configuration not stated): the activity change is 4.65% (inactive).
Take `Oc1c(CN2CCN(c3ccc(F)cc3)CC2)cc(Cl)c2cccnc12`: the activity change was -81.4% (active).
For the molecule `O=C(NCCN1CCOCC1)Nc1cccc(Cl)c1`, the activity change was 3.67% (inactive).
The same measure for `Cc1ccc(S(=O)(=O)N(CC(=O)N/N=C/c2ccc(F)cc2)c2cccc3cccnc23)cc1`: -0.495% (inactive); for `COc1ccc(Nc2nc(-c3cccnc3)nc3ccccc23)cn1`: -65.3% (active); for `Cc1cccc(N(CC(=O)N2CCCC2)S(C)(=O)=O)c1C`: 7.01% (inactive).
Consider `O=c1/c(=C/c2ccc(CNS(=O)(=O)c3ccccc3)o2)sc2n1CCN=2`, for which the activity change is -74.2% (active).
Take `COc1ccc(C(C)(C)C)cc1NC(=O)CN(C)C1=NS(=O)(=O)c2ccccc21`: the activity change was 4.86% (inactive).
As to `S=C(Nc1cccnc1)Nc1ccccn1`, the activity change is 6.86% (inactive).
As for `CC1(C(=O)Nc2ccc3c(c2)OCCO3)CN(S(C)(=O)=O)CC(=O)N1Cc1cccc(F)c1` (configuration not stated), the activity change was 6.88% (inactive).
The result for `Oc1ccc2ccccc2c1N=Nc1nccs1` reads -81.4% (active); that for `CCOc1ccc(CCN2C(=O)C(=O)N([C@@H](CC(C)C)CN3CCC[C@H]3CN3C(=O)C(=O)NC[C@@H]3Cc3ccccc3)C[C@@H]2CC(C)C)cc1`, -1.05% (inactive); that for `Cn1c(SCC(=O)Nc2ccc(Cl)cc2)nc(O)cc1=O`, 7.12% (inactive).
On to `CN(Cc1ccccc1)C(=O)[C@@H]1CCCN1C(=O)[C@@H]1CCCN1C(=O)c1c(F)cccc1F`, for which the activity change was 7.39% (inactive).
In the case of `COC(=O)[C@@]12C[C@@H](CC(=O)NCCCCc3ccccc3)C(=O)N(CCc3ccc(OC)c(OC)c3)C1=CCC(C)(C)C2`, the activity change is -8.99% (inactive).
For `COc1ccc(CC(=O)N/N=C(\C)c2ccccn2)cc1`, the activity change was -85.5% (active).
On to `COC(=O)C1=CN(c2c(C)cc(C)cc2C)C(N)=C(C#N)C1c1cccc(F)c1` (configuration not stated), for which the activity change is -17.6% (inactive).
